This passage reports normalised signal (fraction of DMSO) and z-score results from PubChem BioAssay AID1224903 (Bradner/Qi Labs at DFCI, 2016).

Each structure is given as a SMILES string. In all, about 66,000 compounds went through this assay and about 720 (1.1%) were called active. Cut-off read from the data, not from the text of the source: active = normalised signal below about 0.5; inactive = the rest, inconclusive results apart. Shown is part of a subset that was picked to be rich in actives.

The target of the assay is Chromobox protein homolog 7 (Homo sapiens) (UniProt O95931). As to the kind of experiment: CBX7 chromodomain binding inhibitors, primary screen, biochemical, AlphaScreen (AID 1224903). The conditions noted are these: AlphaScreen His6-CBX7 / biotin-H3K27me3 peptide binding, stronger effect = lower value; z-score: measured here: z-score of CBX7 signal.
Chain of Chromobox protein homolog 7 (Homo sapiens) (O95931 whole entry, looked up): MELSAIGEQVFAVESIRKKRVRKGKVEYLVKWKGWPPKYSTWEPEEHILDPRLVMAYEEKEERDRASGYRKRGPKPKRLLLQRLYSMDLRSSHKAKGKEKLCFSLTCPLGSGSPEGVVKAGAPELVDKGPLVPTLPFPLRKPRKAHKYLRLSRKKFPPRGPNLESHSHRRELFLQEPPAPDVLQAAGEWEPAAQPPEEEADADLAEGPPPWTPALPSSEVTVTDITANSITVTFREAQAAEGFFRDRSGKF
Consider `O=C(Cn1nc(-c2ccccc2)c2cc(Cl)ccc21)NCc1ccccc1`, for which the normalised signal (fraction of DMSO) is 1.08 (inactive) and the z-score came to 2.18.

Take `Cc1ccc(-c2nc(-c3ccccc3Cl)no2)cc1`: the normalised signal (fraction of DMSO) is 1.16 (inactive) and the z-score is 1.59.

As to `CCN(CCCNC(=O)c1c[nH]c2ccc(S(=O)(=O)N(CC)CC)cc2c1=O)c1cccc(C)c1`, the normalised signal (fraction of DMSO) was 0.423 (active) and the z-score is -6.22.

In the case of `Cc1c(CNC2CCCCC2C)c(C(=O)O)c(C)n1Cc1ccccc1` (configuration not stated), the normalised signal (fraction of DMSO) is 1.01 (inactive) and the z-score was 0.18.

For the compound `Cc1ccc(Cn2nnc3c(=O)n(Cc4c(F)cccc4Cl)cnc32)cc1`, the normalised signal (fraction of DMSO) is 0.864 (inactive) and the z-score was -2.23.

For the compound `Cc1ccc2c(c1)N(C(C)C(=O)NCc1ccc(F)cc1Cl)C(=O)CO2` (configuration not stated), the normalised signal (fraction of DMSO) is 0.512 (inactive) and the z-score is -8.83.

As for `COC(CNC(=O)c1csc2c1CCCCC2)OC`, the normalised signal (fraction of DMSO) is 0.834 (inactive) and the z-score is -2.13.

As for `Cc1cccc(C)c1NC(=O)C1(N(CCc2c[nH]c3ccccc23)C(=O)c2ccccc2F)CCCCC1`, the normalised signal (fraction of DMSO) is 0.792 (inactive) and the z-score was -3.78.

Consider `O=C(Nc1ccccc1Cl)C1CCN(C(=O)c2cnn(-c3ccccc3)c2-n2cccc2)CC1`, for which the normalised signal (fraction of DMSO) was 1.04 (inactive) and the z-score is 1.69.

Turning to `COc1ccc(CNc2ccc3c(c2)ncn3C(C)(C)C)c(OC)c1`, the normalised signal (fraction of DMSO) is 0.589 (inactive) and the z-score came out at -11.8.

Take `Cc1ccc(OCC(=O)Nc2ccc(S(=O)(=O)Nc3nccs3)cc2)c(Br)c1`: the normalised signal (fraction of DMSO) was 1 (inactive) and the z-score was 0.0983.

Take `Cc1cc(=O)n2nc(N3CCCC(C(=O)N4CCCCC4)C3)sc2n1` (configuration not stated): the normalised signal (fraction of DMSO) was 1.09 (inactive) and the z-score came out at 0.832.

With `COc1cc(OC)cc(C(=O)Nc2ccc(-c3nc4ccccc4o3)c(O)c2)c1`, the normalised signal (fraction of DMSO) is 0.956 (inactive) and the z-score was -0.356.

Consider `O=C(NCCCc1ccccc1)c1ccc2c(c1)N(Cc1ccccc1)CCS2`, for which the normalised signal (fraction of DMSO) is 0.992 (inactive) and the z-score came to -0.011.

With `Cc1cc(N2CCCCC2)nc2ccc(NC(=O)c3cnccn3)cc12`, the normalised signal (fraction of DMSO) was 0.882 (inactive) and the z-score is -2.15.

For `Cc1ccc(OCc2nc(C#N)c(N3CCCC3)o2)cc1`, the normalised signal (fraction of DMSO) was 0.417 (active) and the z-score was -10.6.

For `CC(C)c1ccc(C(=O)CC2(O)C(=O)N(Cc3ccccc3)c3ccc(Br)cc32)cc1` (configuration not stated), the normalised signal (fraction of DMSO) was 0.876 (inactive) and the z-score came to -1.19.

Turning to `COc1ccc(CNC(=O)C2CCN(S(=O)(=O)c3c(C)noc3C)CC2)cc1`, the normalised signal (fraction of DMSO) was 1.02 (inactive) and the z-score stood at 0.788.

Regarding `CCOC(=O)c1cc(-c2ccccc2)n(-c2cccc(C(=O)Nc3nccs3)c2)c1C`, the normalised signal (fraction of DMSO) is 0.944 (inactive) and the z-score was -1.01.

As for `CCOC(=O)c1ccc(NC(=O)c2c(NCc3cccs3)sc3c2CCCC3)cc1`, the normalised signal (fraction of DMSO) is 0.674 (inactive) and the z-score is -4.57.

As to `O=C(NCc1ccccc1)C1C2C=CC3(CN(Cc4ccccc4Cl)C(=O)C13)O2` (configuration not stated), the normalised signal (fraction of DMSO) was 0.955 (inactive) and the z-score was -2.13.

Turning to `CC(=O)N1CCc2cc(S(=O)(=O)N(CCO)Cc3ccccc3)ccc21`, the normalised signal (fraction of DMSO) was 1.17 (inactive) and the z-score was found to be 1.75.

`COc1ccc(-c2nnc(NC(=O)c3ccc(S(=O)(=O)N4CCC(C)CC4)cc3)o2)cc1`: the normalised signal (fraction of DMSO) was 0.796 (inactive) and the z-score was determined as -4.6.

Turning to `CC1CCN(c2c(NCc3ccc(C(=O)NCc4ccccc4)cc3)c(=O)c2=O)CC1`, the normalised signal (fraction of DMSO) is 0.993 (inactive) and the z-score is -0.292.

On to `O=C(Nc1ccc2c(c1)OCO2)c1cnc2ccccn2c1=O`, for which the normalised signal (fraction of DMSO) was 0.987 (inactive) and the z-score is -0.351.

In the case of `C=CCN(CC=C)S(=O)(=O)c1ccc(C(=O)Nc2nnc(-c3cccs3)o2)cc1`, the normalised signal (fraction of DMSO) is 0.877 (inactive) and the z-score is -3.03.

For `CCC(C)NC(=O)c1ccc2nc(N3CCOCC3)sc2c1` (configuration not stated), the normalised signal (fraction of DMSO) is 1.08 (inactive) and the z-score was 3.28.

Take `O=C(NCCCc1nc2ccccc2n1Cc1ccccc1F)c1ccc(F)cc1`: the normalised signal (fraction of DMSO) is 0.957 (inactive) and the z-score is -1.01.

`CCCCN(CC)S(=O)(=O)c1ccc(C(=O)Nc2nnc(-c3ccc(Cl)s3)o2)cc1`: the normalised signal (fraction of DMSO) was 1.03 (inactive) and the z-score amounted to 0.687.

Consider `CCOc1ccc(C(=O)Nc2c3c(nn2-c2cccc(C)c2C)CSC3)cc1`, for which the normalised signal (fraction of DMSO) was 1.01 (inactive) and the z-score is 0.119.

For `Cc1ccn2c(NC3CCCCC3)c(-c3cccs3)nc2c1`, the normalised signal (fraction of DMSO) was 0.819 (inactive) and the z-score is -1.46.

Turning to `Cc1ccc(Cn2c(=O)cc(C(=O)NC3CC3)c3ccccc32)cc1`, the normalised signal (fraction of DMSO) is 0.912 (inactive) and the z-score stood at -0.873.

For `CCCCNC(=O)CN1C(=O)COc2ccccc21`, the normalised signal (fraction of DMSO) is 0.475 (active) and the z-score was -4.69.

Turning to `COc1ccc(CCNC(=O)CCc2c(C)nc3c(c(C)nn3-c3ccc(C)cc3)c2C)cc1OC`, the normalised signal (fraction of DMSO) was 1.07 (inactive) and the z-score turned out to be 1.56.

In the case of `Cc1cc(C)cc(NS(=O)(=O)c2cnc[nH]2)c1`, the normalised signal (fraction of DMSO) was 1.01 (inactive) and the z-score was 0.0588.

Regarding `Clc1ccc2nc(-c3ccsc3)c(NC(c3ccccc3)c3ccccc3)n2c1`, the normalised signal (fraction of DMSO) was 1.04 (inactive) and the z-score is 1.58.

For the compound `CCC(C)NC(=O)c1sc2ncn(CC(=O)Nc3ccccc3OC)c(=O)c2c1C` (configuration not stated), the normalised signal (fraction of DMSO) is 1.07 (inactive) and the z-score worked out at 0.734.

As for `CCN(C(=O)Cc1nc(N)n[nH]1)C1(C(=O)Nc2ccccc2)CCCCC1`, the normalised signal (fraction of DMSO) was 0.201 (active) and the z-score is -14.5.

As to `COc1cccc(CNc2ccc3c(c2)ncn3C)c1`, the normalised signal (fraction of DMSO) is 0.916 (inactive) and the z-score was -1.96.

With `CC1CCN(c2nc3ccc(C(=O)NCCCN4C(C)CCCC4C)cc3s2)CC1` (configuration not stated), the normalised signal (fraction of DMSO) was 1.41 (inactive) and the z-score came out at 3.88.

For `Cc1cccc(C)c1Nc1c(-c2ccsc2)nc2cnccn12`, the normalised signal (fraction of DMSO) was 0.944 (inactive) and the z-score was -0.669.
